Measurements: PubChem BioAssay (NCI)
About 83,000 compounds went through this panel and 20% of them were active in at least one assay; those are over-represented in the sample as a whole.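 Negative percent growth values reflect cell death: -40 means 40% of the cells present at the start died, and -100 means all died.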 A number with no mark means an inactive call. Activity calls are given as the source filed them.

tested on: COLO 205 colon; assay: NCI-60 one-dose screen, 48 h (100 = growth as untreated, 0 = no growth, -100 = all killed); settings: 10 µM
Method: Cells are grown in 96 well plates and exposed to the test compound for 48 hours. Compounds are tested at a single concentration, which is 10^-5 M for most compounds. The reported endpoint is percent growth (GI% or GIPRCNT), where numbers from 0 - 100% represent growth inhibition, and numbers from -100% - 0 represent cell death. For example, a value of 40 represents 60% growth inhibition. A value of 0 means no net growth occurred over the course of the experiment. A value of -40 indicates 40% of cells at the beginning of the experiment died by the end of the experiment. A value of -100 means all cells are dead at the end of the experiment.
NCI-60 Human Tumor Cell Lines Screen was performed using the standard one-dose NCI protocol, which is described in more detail at https://dtp.cancer.gov/discovery_development/nci-60/default.htm.
Compounds with GIPRCNT values below 10 were considered active. Activity score was based on GIPRCNT using the following formula: […]
Score is 0 for GIPRCNT values of 100 or above, 50 for GIPRCNT values of 0, and 100 for GIPRCNT values of -100.

| SMILES | growth |
| --- | --- |
| CCN(CC)CCOc1cccc2c1C(=O)c1cccc(OCCN(CC)CC)c1C2=O | 6.57% (active) |
| N#Cc1c(-c2ccc(Cl)cc2)cc(-c2cc(O)ccc2O)nc1N | 97.5% |
| NS(=O)(=O)Oc1ccc(-c2ccc3sccc3c2)cc1 | 114% |
| C#CCOc1c(OC)cc(C(=O)/C(C)=C/c2cccc(N=[N+]=[N-])c2)cc1OC | -31.8% (active) |
| CN(C)CCOc1ccccc1NC1=C(Cl)C(=O)C(Nc2ccccc2OCCN(C)C)=C(Cl)C1=O | -62% (active) |
| Cc1ccc(S(=O)(=O)N/N=C2\CCCc3ccccc32)cc1 | 115% |
| O=c1[nH]c(=O)n(C2C[C@H](O)[C@@H](CO)O2)cc1C(F)(F)F (stereo not given in full) | 113% |
| CC(C)(C)c1nn(-c2ccccc2)c2c1CC1(CN2Cc2ccc(Cl)cc2)C(=O)c2ccccc2C1=O | 117% |
| COc1ccc2c(c1)OC(N)=C(C#N)C2c1cc(OC)c(OC)c(OC)c1 (stereo not given) | -48.6% (active) |
| COc1ccc(/C=C/c2nnc(/C=C/c3ccc(OC)c(OC)c3)o2)cc1OC | 22% |
| O=C(CC(CC(=O)c1ccccc1)c1ccccc1O)c1ccccc1 | 106% |
| CCCCN(CCCC)C(=O)[C@H](CC)[C@@H]1CC[C@@H](C)[C@@H]([C@H](C)[C@@H](O)[C@@H](C)C(=O)[C@H](CC)C2O[C@]3(C=CC(=O)[C@]4(CC[C@@](C)([C@H]5CC[C@](O)(CC)[C@H](C)O5)O4)O3)[C@H](C)C[C@@H]2C)O1 (stereo not given in full) | 21.3% |
| CC(C)[N+]1(C)C2CC[C@@H]1CC(OC(=O)C(CO)c1ccccc1)C2 (stereo not given in full) | 113% |
| S=C1N(c2ccccc2)CN(C2CCCCC2)CN1c1ccccc1 | 112% |
| CCN(CC)CCOc1ccc2c(c1O)C(=O)c1ccccc1C2=O | 46.6% |
| O=c1oc2c(cc1-c1ccc(F)cc1)C(O)Oc1ccccc1-2 (stereo not given) | 101% |
| CN1C(C(=O)Nc2ccccn2)=C(O)c2sc(Cl)cc2S1(=O)=O | 105% |
| COC(=O)c1c[nH]c2cc(OC(C)C)c(OC(C)C)cc2c1=O | 108% |
| C=CCN(CC=C)C(=O)[C@H](CC)[C@@H]1CC[C@@H](C)[C@@H]([C@H](C)[C@@H](O)[C@@H](C)C(=O)[C@H](CC)C2O[C@]3(C=CC(=O)[C@]4(CC[C@@](C)([C@H]5CC[C@](O)(CC)[C@H](C)O5)O4)O3)[C@H](C)C[C@@H]2C)O1 (stereo not given in full) | 1.18% (active) |
| Cc1ccc(NCCNCC(C)(C)O)c2c(=O)c3ccc(Cl)cc3sc12 | -79.2% (active) |

| SMILES | growth |
| --- | --- |
| CCn1c(SC/C(=N/O)c2ccccc2)nnc1-c1ccccc1 | 115% |
| C/C(=N\O)c1ccc(NC(=O)CSc2nnc(-c3ccccc3)n2-c2ccccc2)cc1 | 53.3% |
| CN(C)CCCOc1ccc(OCCCN(C)C)c2c1C(=O)c1ccccc1C2=O | -57.9% (active) |
| Cc1ccc(-n2c(C)nn3c(=O)c4c5c(sc4nc23)CN(C)CC5)cc1 | 103% |
| CC(C)c1ccc(C(C)C(=O)N(CC2=C(C(C)c3ccccn3)c3ccccc3C2)C(C)C)cc1 (stereo not given) | 35.7% |
| COc1cc(-c2ccc(N=Nc3ccc4c(S(=O)(=O)O)ccc(N)c4c3O)c(OC)c2)ccc1N=Nc1ccc2c(S(=O)(=O)O)ccc(N)c2c1O | 95.7% |
| COc1ccccc1/C=N\N/C(N)=N\N=C\c1ccccc1OC | -10.9% (active) |
| CCC(c1ccc(OC)cc1)C(CC)c1ccc(O)c(CN2CCN(C)CC2)c1 (stereo not given) | -83.5% (active) |
| CN(C)CCN(Cc1ccccc1)c1ccc2ccccc2n1 | 89.5% |
| C=C(NC(=O)C(=C)NC(=O)c1csc(C2=NC3c4csc(n4)C4NC(=O)c5csc(n5)C(C(C)(O)C(C)O)NC(=O)C5CSC(=N5)C(=CC)NC(=O)C(C(C)O)NC(=O)c5csc(n5)C3(CC2)NC(=O)C(C)NC(=O)C(=C)NC(=O)C(C)NC(=O)C(C(C)CC)NC2C=Cc3c(C(C)O)cc(nc3C2O)C(=O)OC4C)n1)C(N)=O (stereo not given) | -14.3% (active) |
| CSc1ccc(-c2cc(-c3ccc(NC(=O)CCCN4CCCC4)cc3)nc(-c3ccc(NC(=O)CCCN4CCCC4)cc3)c2)cc1 | 82.6% |
| CCOC(=O)c1cc(C(=O)c2ccc(F)cc2F)n2ccccc12 | 110% |
| Cc1[nH]c2ccccc2c1/C=N/Nc1ncnc2sc3c(c12)CCN(CC(=O)OC(C)(C)C)C3 | 63.4% |
| Cc1cc(O)ccc1C1=NN(c2ccc(S(C)(=O)=O)cc2)C(=O)CC1 | 65.8% |
| NNC(=O)Oc1c(Cl)cc(Cl)cc1[N+](=O)[O-] | 110% |
| COc1cc(OC)c2c(=O)c(O)c(-c3ccccc3)oc2c1 | 104% |
| COc1cc2c3c(n([C@@H]4CCOC4)c(=O)c2cc1OC)-c1cc2c(cc1C3=O)OCO2 | 38.8% |
| COc1ccc(-c2nn(-c3cccc(Cl)c3)cc2C=C(C#N)C#N)cc1 | -9.68% (active) |
| CCOc1ccccc1/C=N/N1CCCCCC1 | 108% |
| CS(=O)(=O)c1nccc(-c2c(-c3cccc(OCc4ccccc4)c3)nc3sccn23)n1 | 88.4% |
